Test results published in the supplement of paper PMC10811239.

Tests used:
Assay in all cases: bioluminescence (viable cell) signal fold change after vs before treatment, normalised to DMSO (ratio); higher = more tumour cell growth / less inhibition
Conditions in all cases: 10 µM; treatment time 6 days
[1] = test system: LEGO organoid PT (PTEN-/-; TP53-/-)
Description: (§1)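 Luc2-labelled iPSC-derived glioblastoma-like organoids (LEGOs, genotypes PT = PTEN-/-;TP53-/-, PTCC = plus CDKN2A/B-/-, PTN = plus NF1-/-) were treated with 10 uM drug for 6 days (applied every other day) at 37 C. Bioluminescence imaging was done before treatment and 2 days after the last dose. BLI signals were normalised to the DMSO control on the same day and then to the pre-treatment signal (N=3).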

[2] = test system: LEGO organoid PTCC (PTEN-/-; TP53-/-; CDKN2A-/-; CDKN2B-/-)
Description: as §1

[3] = test system: LEGO organoid PTN (PTEN-/-; TP53-/-; NF1-/-)
Description: as §1

Compound: Cl.OC(CCN1CCCCC1)(c1ccccc1)C1CCCCC1 (racemic) [DL-trihexyphenidyl hydrochloride]
- bioluminescence [1]: 1.67
- bioluminescence [2]: 0.966
- bioluminescence [3]: 0.496

Compound: CCCCCCCCCC(=O)OCCN1CCN(CCCN2c3ccccc3Sc3ccc(C(F)(F)F)cc32)CC1 [Fluphenazine decanoate]
- bioluminescence [1]: 0.875
- bioluminescence [2]: 2.63
- bioluminescence [3]: 0.964

Compound: CO[C@H]1C[C@@H]2CC[C@@H](C)[C@@](O)(O2)C(=O)C(=O)N2CCCC[C@H]2C(=O)O[C@H]([C@H](C)C[C@@H]2CC[C@@H](OC(=O)C(C)(CO)CO)[C@H](OC)C2)CC(=O)[C@H](C)/C=C(\C)[C@@H](O)[C@@H](OC)C(=O)[C@H](C)C[C@H](C)/C=C/C=C/C=C/1C [Temsirolimus]
- bioluminescence [1]: 1.26
- bioluminescence [2]: 0.978
- bioluminescence [3]: 0.856

Compound: C[C@H]1COc2c(N3CCN(C)CC3)c(F)cc3c(=O)c(C(=O)O)cn1c23 [Levofloxacin]
- bioluminescence [2]: 0.587
- bioluminescence [3]: 0.861

Compound: CC(C)c1nc(CN(C)C(=O)N[C@H](C(=O)N[C@@H](Cc2ccccc2)C[C@H](O)[C@H](Cc2ccccc2)NC(=O)OCc2cncs2)C(C)C)cs1 [Ritonavir]
- bioluminescence [1]: 1.3
- bioluminescence [2]: 2
- bioluminescence [3]: 1.83

Compound: OC(Cn1cncn1)(Cn1cncn1)c1ccc(F)cc1F [Fluconazole]
- bioluminescence [1]: 1.04
- bioluminescence [2]: 0.967
- bioluminescence [3]: 1.54

Compound: CCc1c2c(nc3ccc(OC(=O)N4CCC(N5CCCCC5)CC4)cc13)-c1cc3c(c(=O)n1C2)COC(=O)[C@]3(O)CC.Cl.O.O.O [Irinotecan hydrochloride trihydrate]
- bioluminescence [1]: 0.98
- bioluminescence [2]: 0.793
- bioluminescence [3]: 1.15

Compound: CC(=O)OCC(=O)[C@@]1(O)CC[C@H]2[C@@H]3CCC4=CC(=O)C=C[C@]4(C)[C@H]3[C@@H](O)C[C@@]21C [Prednisolone-21-acetate]
- bioluminescence [1]: 0.578
- bioluminescence [2]: 1.01
- bioluminescence [3]: 0.956

Compound: COc1cc(Nc2ncc(F)c(Nc3ccc4c(n3)N(COP(=O)(O)O)C(=O)C(C)(C)O4)n2)cc(OC)c1OC [Fostamatinib]
- bioluminescence [1]: 0.0894
- bioluminescence [2]: 0.182
- bioluminescence [3]: 0.0646

Compound: Cl.O.O=C1Cc2cc(CCN3CCN(c4nsc5ccccc45)CC3)c(Cl)cc2N1 [Ziprasidone hydrochloride monohydrate]
- bioluminescence [1]: 0.909
- bioluminescence [2]: 1.05
- bioluminescence [3]: 0.716

Compound: CCC(=O)NCC[C@@H]1CCc2ccc3c(c21)CCO3 [Ramelteon]
- bioluminescence [1]: 0.961
- bioluminescence [2]: 1.56
- bioluminescence [3]: 2.06

Compound: Cc1ccc(Nc2nccc(N(C)c3ccc4c(C)n(C)nc4c3)n2)cc1S(N)(=O)=O.Cl [Pazopanib HCl]
- bioluminescence [2]: 1.41
- bioluminescence [3]: 1.02

Compound: CN1CCN2c3ncccc3Cc3ccccc3C2C1 (stereo not drawn) [Mirtazapine]
- bioluminescence [1]: 1.1
- bioluminescence [2]: 1.47
- bioluminescence [3]: 0.789

Compound: CS(=O)(=O)O.Cc1ccc(NC(=O)c2ccc(CN3CCN(C)CC3)cc2)cc1Nc1nccc(-c2cccnc2)n1 [Imatinib Mesylate]
- bioluminescence [2]: 1.35
- bioluminescence [3]: 2.11

Compound: O.O.O.O.O.O.O.O=C1CN(/N=C/c2ccc(-c3ccc([N+](=O)[O-])cc3)o2)C(=O)[N-]1.O=C1CN(/N=C/c2ccc(-c3ccc([N+](=O)[O-])cc3)o2)C(=O)[N-]1.[Na+].[Na+] [Dantrolene sodium hemiheptahydrate]
- bioluminescence [1]: 0.935
- bioluminescence [2]: 2.4
- bioluminescence [3]: 2.84

Compound: O=c1[nH]cnc2c1ncn2[C@H]1CC[C@@H](CO)O1 [Didanosine]
- bioluminescence [1]: 0.958
- bioluminescence [2]: 4.18
- bioluminescence [3]: 0.81

Compound: NC(=O)c1ncn([C@@H]2O[C@H](CO)[C@@H](O)[C@H]2O)n1 [Ribavirin]
- bioluminescence [1]: 0.826
- bioluminescence [2]: 1.89
- bioluminescence [3]: 0.822

Compound: CCCCCCCCCCC[C@@H](C[C@@H]1OC(=O)[C@H]1CCCCCC)OC(=O)[C@H](CC(C)C)NC=O [Orlistat]
- bioluminescence [1]: 1.4
- bioluminescence [2]: 0.925
- bioluminescence [3]: 1.32

Compound: CO[C@H]1/C=C/O[C@@]2(C)Oc3c(C)c(O)c4c(O)c(c(/C=N/N5CCN(C)CC5)c(O)c4c3C2=O)NC(=O)/C(C)=C\C=C\[C@H](C)[C@H](O)[C@@H](C)[C@@H](O)[C@@H](C)[C@H](OC(C)=O)[C@@H]1C [Rifampicin]
- bioluminescence [1]: 3.6
- bioluminescence [2]: 0.603
- bioluminescence [3]: 0.579

Compound: CC(=O)OCC[N+](C)(C)C.[Cl-] [Acetylcholine chloride]
- bioluminescence [1]: 0.981
- bioluminescence [2]: 1.09
- bioluminescence [3]: 1.15

Compound: CSc1ccc2c(c1)N(CCC1CCCCN1C)c1ccccc1S2.Cl (stereo not drawn) [Thioridazine hydrochloride]
- bioluminescence [1]: 0.68
- bioluminescence [2]: 0.704
- bioluminescence [3]: 1.56

Compound: FC(F)(F)c1ccc(CNc2ccc(Cc3c[nH]c4ncc(Cl)cc34)cn2)cn1 [Pexidartinib]
- bioluminescence [1]: 0.7
- bioluminescence [2]: 3.05
- bioluminescence [3]: 0.351
